Measurements reported in ChEMBL document CHEMBL2218924, “A broad activity screen in support of a chemogenomic map for kinase signalling research and drug discovery” (Biochem J, 2013).

Legend:
[1] = target: T1, Serine/threonine-protein kinase TBK1 (Homo sapiens) (UniProt Q9UHD2); conditions: at 10 µM
T1 sequence (whole entry): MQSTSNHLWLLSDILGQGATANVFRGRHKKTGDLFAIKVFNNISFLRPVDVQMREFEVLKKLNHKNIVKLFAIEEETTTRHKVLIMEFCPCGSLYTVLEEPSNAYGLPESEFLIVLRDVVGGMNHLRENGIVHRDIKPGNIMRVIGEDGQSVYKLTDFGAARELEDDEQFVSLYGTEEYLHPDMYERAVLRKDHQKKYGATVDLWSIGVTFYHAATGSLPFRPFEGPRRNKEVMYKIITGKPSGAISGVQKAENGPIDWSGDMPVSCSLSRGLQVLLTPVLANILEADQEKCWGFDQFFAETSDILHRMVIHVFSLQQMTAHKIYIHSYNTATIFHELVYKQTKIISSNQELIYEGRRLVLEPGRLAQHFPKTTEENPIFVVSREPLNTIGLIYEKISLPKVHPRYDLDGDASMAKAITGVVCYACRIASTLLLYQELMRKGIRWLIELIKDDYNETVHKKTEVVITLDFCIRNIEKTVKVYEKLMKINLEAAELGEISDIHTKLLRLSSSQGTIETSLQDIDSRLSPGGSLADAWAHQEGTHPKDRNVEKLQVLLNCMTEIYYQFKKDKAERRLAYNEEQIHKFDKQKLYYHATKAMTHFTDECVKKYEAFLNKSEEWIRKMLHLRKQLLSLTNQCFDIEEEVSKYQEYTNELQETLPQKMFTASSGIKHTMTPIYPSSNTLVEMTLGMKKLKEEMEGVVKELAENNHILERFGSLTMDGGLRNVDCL

[2] = target: T2, TGF-beta receptor type-1 (Homo sapiens) (UniProt P36897); conditions: at 1 µM
T2 sequence (whole entry): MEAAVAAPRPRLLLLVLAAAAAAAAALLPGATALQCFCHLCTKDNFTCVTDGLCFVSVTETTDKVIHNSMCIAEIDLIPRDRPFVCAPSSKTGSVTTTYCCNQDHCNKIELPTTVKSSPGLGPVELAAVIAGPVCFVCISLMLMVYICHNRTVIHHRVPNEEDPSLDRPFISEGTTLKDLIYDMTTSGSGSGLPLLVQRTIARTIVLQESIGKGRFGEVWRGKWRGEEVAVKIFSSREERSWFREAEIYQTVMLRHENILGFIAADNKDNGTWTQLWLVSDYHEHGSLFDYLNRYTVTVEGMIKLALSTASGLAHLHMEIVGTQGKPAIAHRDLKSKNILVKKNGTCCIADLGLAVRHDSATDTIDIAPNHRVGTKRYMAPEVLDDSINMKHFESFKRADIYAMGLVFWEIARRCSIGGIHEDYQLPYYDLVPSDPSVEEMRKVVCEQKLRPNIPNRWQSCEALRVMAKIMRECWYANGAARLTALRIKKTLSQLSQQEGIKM

[3] = target: T2, TGF-beta receptor type-1 (Homo sapiens); conditions: at 10 µM
[4] = target: T3, Inhibitor of nuclear factor kappa-B kinase subunit beta (Homo sapiens) (UniProt O14920); conditions: at 1 µM
T3 sequence (whole entry): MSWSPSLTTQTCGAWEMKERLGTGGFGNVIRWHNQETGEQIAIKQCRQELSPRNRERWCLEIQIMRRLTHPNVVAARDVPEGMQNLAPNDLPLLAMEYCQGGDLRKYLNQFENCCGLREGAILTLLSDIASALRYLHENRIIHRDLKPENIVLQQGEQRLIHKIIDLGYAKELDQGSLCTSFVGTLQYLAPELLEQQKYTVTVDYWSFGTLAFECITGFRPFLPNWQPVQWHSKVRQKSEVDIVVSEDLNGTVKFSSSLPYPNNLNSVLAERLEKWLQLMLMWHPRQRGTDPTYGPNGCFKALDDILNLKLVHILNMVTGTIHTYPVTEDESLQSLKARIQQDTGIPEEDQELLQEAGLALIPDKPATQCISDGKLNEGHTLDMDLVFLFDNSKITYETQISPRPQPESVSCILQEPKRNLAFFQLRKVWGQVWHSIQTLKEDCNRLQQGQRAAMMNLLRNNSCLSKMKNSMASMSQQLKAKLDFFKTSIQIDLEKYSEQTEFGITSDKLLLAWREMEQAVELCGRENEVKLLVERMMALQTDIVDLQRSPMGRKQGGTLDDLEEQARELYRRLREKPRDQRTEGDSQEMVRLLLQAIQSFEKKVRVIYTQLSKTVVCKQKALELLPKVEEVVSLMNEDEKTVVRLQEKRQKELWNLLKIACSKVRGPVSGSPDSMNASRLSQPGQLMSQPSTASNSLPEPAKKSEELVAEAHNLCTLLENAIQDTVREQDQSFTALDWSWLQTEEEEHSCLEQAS

[5] = target: Interleukin-1 receptor-associated kinase 1 (Homo sapiens) (UniProt P51617); conditions: at 1 µM
Chain of Interleukin-1 receptor-associated kinase 1 (Homo sapiens) (P51617 whole entry, looked up): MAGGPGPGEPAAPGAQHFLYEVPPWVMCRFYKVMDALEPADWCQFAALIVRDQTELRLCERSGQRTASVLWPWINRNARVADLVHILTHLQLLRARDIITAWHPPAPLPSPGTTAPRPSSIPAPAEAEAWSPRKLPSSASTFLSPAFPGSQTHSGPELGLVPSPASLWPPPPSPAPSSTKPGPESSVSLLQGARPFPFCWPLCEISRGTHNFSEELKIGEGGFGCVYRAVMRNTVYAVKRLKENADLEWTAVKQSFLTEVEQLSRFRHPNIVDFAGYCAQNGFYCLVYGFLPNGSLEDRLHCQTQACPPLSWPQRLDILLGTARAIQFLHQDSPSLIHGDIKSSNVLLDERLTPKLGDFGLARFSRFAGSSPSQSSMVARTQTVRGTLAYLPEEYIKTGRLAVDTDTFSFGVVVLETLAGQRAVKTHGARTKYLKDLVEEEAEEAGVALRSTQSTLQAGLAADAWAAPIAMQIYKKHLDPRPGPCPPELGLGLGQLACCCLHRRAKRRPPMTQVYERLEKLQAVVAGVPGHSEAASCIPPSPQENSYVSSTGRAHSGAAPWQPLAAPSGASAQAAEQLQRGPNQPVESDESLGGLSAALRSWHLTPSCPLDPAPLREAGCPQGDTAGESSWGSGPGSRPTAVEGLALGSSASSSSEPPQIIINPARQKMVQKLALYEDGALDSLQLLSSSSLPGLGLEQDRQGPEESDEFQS

[6] = target: Interleukin-1 receptor-associated kinase 1 (Homo sapiens) (UniProt P51617); conditions: at 10 µM
[7] = target: Insulin receptor-related protein (Homo sapiens) (UniProt P14616); conditions: at 1 µM
Chain of Insulin receptor-related protein (Homo sapiens) (P14616 27-742 limits assumed): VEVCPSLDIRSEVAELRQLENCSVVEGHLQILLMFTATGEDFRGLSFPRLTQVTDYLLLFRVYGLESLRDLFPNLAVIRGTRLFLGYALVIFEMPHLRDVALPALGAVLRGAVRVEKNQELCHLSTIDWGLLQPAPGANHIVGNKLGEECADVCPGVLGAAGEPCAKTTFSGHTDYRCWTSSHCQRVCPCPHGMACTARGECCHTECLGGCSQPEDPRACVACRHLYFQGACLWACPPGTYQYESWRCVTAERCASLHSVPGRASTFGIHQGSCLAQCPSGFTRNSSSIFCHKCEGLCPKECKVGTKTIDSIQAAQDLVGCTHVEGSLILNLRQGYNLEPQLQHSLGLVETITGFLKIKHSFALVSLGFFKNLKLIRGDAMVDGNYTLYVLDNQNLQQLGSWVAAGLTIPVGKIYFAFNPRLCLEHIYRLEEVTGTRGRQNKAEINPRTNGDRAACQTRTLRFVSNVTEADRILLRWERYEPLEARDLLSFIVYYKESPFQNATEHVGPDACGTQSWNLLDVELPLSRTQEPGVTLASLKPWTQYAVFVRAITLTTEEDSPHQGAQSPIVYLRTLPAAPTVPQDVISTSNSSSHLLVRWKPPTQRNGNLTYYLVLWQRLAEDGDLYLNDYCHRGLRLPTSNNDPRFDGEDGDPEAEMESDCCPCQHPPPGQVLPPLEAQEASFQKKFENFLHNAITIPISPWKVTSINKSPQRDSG
Chain of Insulin receptor-related protein (Homo sapiens) (P14616 747-1297 limits assumed): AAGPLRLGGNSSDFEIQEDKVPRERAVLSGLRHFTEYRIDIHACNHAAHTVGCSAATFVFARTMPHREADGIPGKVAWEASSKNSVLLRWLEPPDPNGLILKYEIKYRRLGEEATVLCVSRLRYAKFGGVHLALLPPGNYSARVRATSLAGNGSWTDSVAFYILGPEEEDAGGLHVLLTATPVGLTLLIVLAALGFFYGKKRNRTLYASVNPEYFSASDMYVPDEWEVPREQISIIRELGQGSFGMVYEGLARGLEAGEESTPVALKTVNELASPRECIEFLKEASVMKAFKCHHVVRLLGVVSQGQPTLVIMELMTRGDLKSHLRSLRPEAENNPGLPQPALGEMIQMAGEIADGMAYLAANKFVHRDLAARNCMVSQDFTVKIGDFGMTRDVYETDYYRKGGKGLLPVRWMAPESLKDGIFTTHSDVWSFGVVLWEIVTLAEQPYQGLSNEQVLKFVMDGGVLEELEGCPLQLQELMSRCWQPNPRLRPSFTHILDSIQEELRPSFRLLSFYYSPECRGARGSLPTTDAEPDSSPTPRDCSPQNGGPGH

[8] = target: Insulin receptor-related protein (Homo sapiens) (UniProt P14616); conditions: at 10 µM
[9] = target: T4, Tyrosine-protein kinase ITK/TSK (Homo sapiens) (UniProt Q08881); conditions: at 1 µM
T4 sequence (whole entry): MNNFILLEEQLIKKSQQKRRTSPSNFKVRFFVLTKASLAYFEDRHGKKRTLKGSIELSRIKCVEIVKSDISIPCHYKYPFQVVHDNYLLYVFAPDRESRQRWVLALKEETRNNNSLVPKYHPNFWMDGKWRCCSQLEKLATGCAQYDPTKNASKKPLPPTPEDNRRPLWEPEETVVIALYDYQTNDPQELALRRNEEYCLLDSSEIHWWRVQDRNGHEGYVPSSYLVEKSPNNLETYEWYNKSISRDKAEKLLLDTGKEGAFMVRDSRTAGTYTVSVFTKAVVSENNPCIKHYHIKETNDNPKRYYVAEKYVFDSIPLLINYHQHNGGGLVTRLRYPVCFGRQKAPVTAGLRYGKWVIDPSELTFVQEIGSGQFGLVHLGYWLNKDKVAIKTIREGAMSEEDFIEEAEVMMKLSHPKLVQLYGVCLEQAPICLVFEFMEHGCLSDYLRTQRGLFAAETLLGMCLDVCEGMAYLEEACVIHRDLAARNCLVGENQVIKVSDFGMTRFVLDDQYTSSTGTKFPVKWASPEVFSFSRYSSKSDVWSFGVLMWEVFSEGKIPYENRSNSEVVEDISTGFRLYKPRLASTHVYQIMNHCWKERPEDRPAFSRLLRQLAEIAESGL

[10] = target: Insulin-like growth factor 1 receptor (Homo sapiens) (UniProt P08069); conditions: at 10 µM
Chain of Insulin-like growth factor 1 receptor (Homo sapiens) (P08069 31-736 limits assumed): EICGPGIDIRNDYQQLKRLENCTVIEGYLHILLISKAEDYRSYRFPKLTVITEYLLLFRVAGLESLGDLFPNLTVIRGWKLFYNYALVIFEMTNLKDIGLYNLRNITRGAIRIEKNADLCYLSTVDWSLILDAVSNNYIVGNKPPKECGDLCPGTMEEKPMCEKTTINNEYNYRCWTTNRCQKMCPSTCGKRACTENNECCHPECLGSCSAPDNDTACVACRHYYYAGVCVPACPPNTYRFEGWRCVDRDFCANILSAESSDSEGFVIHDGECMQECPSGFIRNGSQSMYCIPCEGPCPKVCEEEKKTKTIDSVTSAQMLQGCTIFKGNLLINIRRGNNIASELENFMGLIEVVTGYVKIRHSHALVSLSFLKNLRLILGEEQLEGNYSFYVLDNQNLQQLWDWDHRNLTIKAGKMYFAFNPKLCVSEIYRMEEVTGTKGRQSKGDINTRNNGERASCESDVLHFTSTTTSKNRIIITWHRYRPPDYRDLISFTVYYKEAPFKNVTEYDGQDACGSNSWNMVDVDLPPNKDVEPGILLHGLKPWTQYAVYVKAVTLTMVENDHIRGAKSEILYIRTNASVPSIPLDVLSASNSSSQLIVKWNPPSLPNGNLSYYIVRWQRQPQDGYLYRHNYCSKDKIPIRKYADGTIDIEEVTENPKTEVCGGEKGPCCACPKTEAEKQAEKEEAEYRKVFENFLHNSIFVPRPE
Chain of Insulin-like growth factor 1 receptor (Homo sapiens) (P08069 741-1367 limits assumed): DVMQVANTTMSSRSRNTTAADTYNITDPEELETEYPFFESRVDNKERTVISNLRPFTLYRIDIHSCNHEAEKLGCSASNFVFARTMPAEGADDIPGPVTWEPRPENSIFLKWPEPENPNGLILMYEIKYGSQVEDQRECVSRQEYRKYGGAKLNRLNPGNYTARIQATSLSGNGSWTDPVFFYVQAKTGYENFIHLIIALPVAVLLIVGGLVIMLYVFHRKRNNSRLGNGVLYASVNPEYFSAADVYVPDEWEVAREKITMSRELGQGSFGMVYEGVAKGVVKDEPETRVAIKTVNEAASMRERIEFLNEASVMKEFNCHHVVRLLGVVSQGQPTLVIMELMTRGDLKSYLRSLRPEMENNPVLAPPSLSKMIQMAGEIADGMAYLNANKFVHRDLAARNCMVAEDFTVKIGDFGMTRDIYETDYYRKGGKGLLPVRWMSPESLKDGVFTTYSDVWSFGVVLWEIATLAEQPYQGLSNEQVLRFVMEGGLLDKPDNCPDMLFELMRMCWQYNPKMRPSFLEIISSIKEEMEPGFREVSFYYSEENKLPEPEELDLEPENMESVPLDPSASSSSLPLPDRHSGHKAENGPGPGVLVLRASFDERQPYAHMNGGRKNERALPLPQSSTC

[11] = target: T3, Inhibitor of nuclear factor kappa-B kinase subunit beta (Homo sapiens); conditions: at 10 µM
[12] = target: Insulin receptor (Homo sapiens) (UniProt P06213); conditions: at 10 µM
Chain of Insulin receptor (Homo sapiens) (P06213 28-758 limits assumed): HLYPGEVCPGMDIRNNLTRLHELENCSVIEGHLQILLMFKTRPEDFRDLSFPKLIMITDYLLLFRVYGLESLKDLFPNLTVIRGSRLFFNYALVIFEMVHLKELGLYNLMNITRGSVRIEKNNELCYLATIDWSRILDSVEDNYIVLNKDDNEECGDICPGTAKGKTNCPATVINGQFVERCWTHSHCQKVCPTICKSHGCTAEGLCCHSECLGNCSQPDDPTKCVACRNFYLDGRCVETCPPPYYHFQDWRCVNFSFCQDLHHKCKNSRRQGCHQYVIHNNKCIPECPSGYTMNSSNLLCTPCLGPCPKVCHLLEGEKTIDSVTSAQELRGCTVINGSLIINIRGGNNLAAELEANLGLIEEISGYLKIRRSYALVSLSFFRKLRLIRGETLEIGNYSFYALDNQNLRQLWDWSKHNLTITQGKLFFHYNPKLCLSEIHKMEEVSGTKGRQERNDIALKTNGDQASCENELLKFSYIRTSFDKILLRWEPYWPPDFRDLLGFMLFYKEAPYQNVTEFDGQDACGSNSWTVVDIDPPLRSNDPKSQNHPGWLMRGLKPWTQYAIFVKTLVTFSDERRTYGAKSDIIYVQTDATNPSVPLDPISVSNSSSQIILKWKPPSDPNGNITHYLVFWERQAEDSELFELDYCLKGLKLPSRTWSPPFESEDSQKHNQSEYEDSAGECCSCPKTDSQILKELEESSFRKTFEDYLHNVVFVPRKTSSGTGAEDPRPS
Chain of Insulin receptor (Homo sapiens) (P06213 763-1382 limits assumed): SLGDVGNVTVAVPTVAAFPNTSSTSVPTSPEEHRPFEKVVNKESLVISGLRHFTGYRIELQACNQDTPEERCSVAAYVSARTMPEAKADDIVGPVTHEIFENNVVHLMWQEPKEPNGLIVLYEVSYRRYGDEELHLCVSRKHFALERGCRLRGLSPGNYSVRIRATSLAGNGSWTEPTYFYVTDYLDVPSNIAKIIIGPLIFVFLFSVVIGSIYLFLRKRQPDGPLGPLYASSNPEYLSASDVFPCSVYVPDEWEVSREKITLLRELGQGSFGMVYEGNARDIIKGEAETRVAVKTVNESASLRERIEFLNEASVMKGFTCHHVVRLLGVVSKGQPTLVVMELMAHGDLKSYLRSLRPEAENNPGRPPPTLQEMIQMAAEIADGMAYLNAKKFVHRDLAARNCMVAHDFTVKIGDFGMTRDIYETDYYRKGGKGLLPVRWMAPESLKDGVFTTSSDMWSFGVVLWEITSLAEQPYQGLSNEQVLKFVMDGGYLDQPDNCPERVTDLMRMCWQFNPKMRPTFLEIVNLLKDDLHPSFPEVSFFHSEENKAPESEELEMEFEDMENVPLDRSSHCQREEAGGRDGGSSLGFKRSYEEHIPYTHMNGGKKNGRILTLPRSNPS

[13] = target: T5, Interleukin-1 receptor-associated kinase 4 (Homo sapiens) (UniProt Q9NWZ3); conditions: at 1 µM
T5 sequence (whole entry): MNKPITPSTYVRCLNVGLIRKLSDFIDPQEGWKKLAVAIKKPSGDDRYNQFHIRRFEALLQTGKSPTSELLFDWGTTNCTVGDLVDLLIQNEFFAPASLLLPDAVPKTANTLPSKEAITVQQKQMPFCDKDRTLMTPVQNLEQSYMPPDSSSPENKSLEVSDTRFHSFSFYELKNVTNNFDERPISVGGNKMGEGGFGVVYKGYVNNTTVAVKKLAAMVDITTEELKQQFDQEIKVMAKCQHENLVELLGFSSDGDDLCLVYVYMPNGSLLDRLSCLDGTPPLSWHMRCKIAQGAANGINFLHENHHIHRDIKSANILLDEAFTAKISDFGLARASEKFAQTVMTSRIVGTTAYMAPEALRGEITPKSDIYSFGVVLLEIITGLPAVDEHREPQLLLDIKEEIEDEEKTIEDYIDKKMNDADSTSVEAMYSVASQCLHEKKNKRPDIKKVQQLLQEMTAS

[14] = target: T5, Interleukin-1 receptor-associated kinase 4 (Homo sapiens); conditions: at 10 µM
[15] = target: T6, Inhibitor of nuclear factor kappa-B kinase subunit alpha (Homo sapiens) (UniProt O15111); conditions: at 10 µM
T6 sequence (whole entry): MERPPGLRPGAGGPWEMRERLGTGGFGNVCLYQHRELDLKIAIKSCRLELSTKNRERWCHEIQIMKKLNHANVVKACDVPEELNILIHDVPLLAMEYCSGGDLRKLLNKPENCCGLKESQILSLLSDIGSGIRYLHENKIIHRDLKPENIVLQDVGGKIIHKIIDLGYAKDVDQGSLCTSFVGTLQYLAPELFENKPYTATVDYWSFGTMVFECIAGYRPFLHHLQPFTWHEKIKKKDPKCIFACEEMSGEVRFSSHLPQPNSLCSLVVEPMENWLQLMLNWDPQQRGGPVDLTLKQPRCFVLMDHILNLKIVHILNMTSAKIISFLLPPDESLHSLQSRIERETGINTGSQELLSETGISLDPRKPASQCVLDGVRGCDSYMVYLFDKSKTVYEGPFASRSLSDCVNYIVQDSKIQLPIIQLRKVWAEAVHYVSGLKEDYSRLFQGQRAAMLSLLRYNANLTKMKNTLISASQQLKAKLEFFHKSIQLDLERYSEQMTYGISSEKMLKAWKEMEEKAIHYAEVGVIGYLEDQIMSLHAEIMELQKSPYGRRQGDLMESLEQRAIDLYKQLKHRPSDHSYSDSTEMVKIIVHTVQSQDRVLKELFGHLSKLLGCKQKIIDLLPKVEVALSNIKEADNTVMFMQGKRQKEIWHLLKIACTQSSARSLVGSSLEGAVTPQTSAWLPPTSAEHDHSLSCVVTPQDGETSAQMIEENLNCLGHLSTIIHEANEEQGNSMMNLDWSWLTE

[16] = target: Insulin receptor (Homo sapiens) (UniProt P06213); conditions: at 1 µM
[17] = target: Insulin receptor (Homo sapiens) (UniProt P06213); conditions: at 1 µM; remark: listed apart in the source
[18] = target: Insulin receptor (Homo sapiens) (UniProt P06213); conditions: at 10 µM; remark: listed apart in the source
[19] = target: Insulin-like growth factor 1 receptor (Homo sapiens) (UniProt P08069); conditions: at 1 µM
[20] = target: T6, Inhibitor of nuclear factor kappa-B kinase subunit alpha (Homo sapiens); conditions: at 1 µM

COc1ccc(COc2ccc(Cc3cnc(N)nc3N)cc2OC)cc1
residual activity [1]: 58%
residual activity [2]: 79%
residual activity [3]: 77%
residual activity [4]: 109%
residual activity [5]: 76%
residual activity [6]: 67%
residual activity [7]: 137%
residual activity [8]: 82%
residual activity [9]: 100%

O=c1cc(N2CCNCC2)oc2c(-c3ccccc3)cccc12
residual activity [1]: 54%
residual activity [2]: 91%
residual activity [3]: 85%
residual activity [10]: 97%
residual activity [4]: 99%
residual activity [11]: 82%
residual activity [12]: 94%
residual activity [5]: 92%
residual activity [6]: 76%
residual activity [13]: 93%
residual activity [14]: 96%
residual activity [8]: 70%
residual activity [9]: 83%

O=C1Nc2ccc(Cl)cc2/C1=C/c1cc(Cl)c(O)c(Cl)c1
residual activity [1]: 38%
residual activity [2]: 79%
residual activity [3]: 42%
residual activity [15]: 88%
residual activity [4]: 100%
residual activity [11]: 67%
residual activity [16]: 96%
residual activity [12]: 63%
residual activity [17]: 95%
residual activity [18]: 57%
residual activity [5]: 84%
residual activity [6]: 81%
residual activity [13]: 75%
residual activity [14]: 51%
residual activity [7]: 111%
residual activity [8]: 74%

NC(=O)Nc1sc(-c2ccc(F)cc2)cc1C(N)=O
residual activity [1]: 6%
residual activity [2]: 75%
residual activity [3]: 74%
residual activity [19]: 65%
residual activity [10]: 19%
residual activity [5]: 84%
residual activity [6]: 49%
residual activity [13]: 46%
residual activity [14]: 9%
residual activity [7]: 69%
residual activity [8]: 3%
residual activity [9]: 22%

CC(C)(C)n1nc(Cc2cccc3ccccc23)c2c(N)ncnc21
residual activity [1]: 67%
residual activity [2]: 78%
residual activity [3]: 57%
residual activity [19]: 100%
residual activity [10]: 73%
residual activity [20]: 99%
residual activity [15]: 128%
residual activity [4]: 104%
residual activity [11]: 92%
residual activity [16]: 98%
residual activity [12]: 65%
residual activity [17]: 95%
residual activity [18]: 63%
residual activity [5]: 90%
residual activity [6]: 77%
residual activity [13]: 105%
residual activity [14]: 81%
residual activity [7]: 124%
residual activity [8]: 78%
residual activity [9]: 107%

O=C(CCCc1ccc(-c2ccccc2F)cc1)Nc1ccc(O)cc1
residual activity [1]: 73%
residual activity [2]: 108%
residual activity [3]: 112%
residual activity [19]: 100%
residual activity [10]: 92%
residual activity [20]: 101%
residual activity [15]: 129%
residual activity [11]: 101%
residual activity [16]: 112%
residual activity [12]: 102%
residual activity [17]: 97%
residual activity [18]: 97%
residual activity [5]: 78%
residual activity [13]: 93%
residual activity [14]: 82%
residual activity [7]: 88%
residual activity [8]: 98%
residual activity [9]: 90%
